Results: PubChem BioAssay AID720509 (The Scripps Research Institute Molecular Screening Center, 2013)
The whole screen tested about 370,000 compounds, of which about 760 (0.21%) were called active.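 How the source made its calls: active means inhibition above a per-campaign cutoff: mean of compounds within control limits plus 3 SD (cut at about 15% in these data); inactive means the rest.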 Shown is part of a subset that was picked to be rich in actives.

Target: Fibrinogen beta chain (Homo sapiens) (UniProt P02675)
Experiment: small molecules displacing Tn6 from DD(E) complex – biochemical, fluorescence polarization, human fibrin, Tn6 probe, primary screen (AID 720509);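 further: 0% = median of all compound wells on the plate and 100% = blocking peptide control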
Conditions: Fibrin DD(E) TRITC-Tn6 fluorescence polarization displacement; at 8.3 µM; hits give high values

Fibrinogen beta chain (Homo sapiens), sequence (P02675 whole entry, looked up): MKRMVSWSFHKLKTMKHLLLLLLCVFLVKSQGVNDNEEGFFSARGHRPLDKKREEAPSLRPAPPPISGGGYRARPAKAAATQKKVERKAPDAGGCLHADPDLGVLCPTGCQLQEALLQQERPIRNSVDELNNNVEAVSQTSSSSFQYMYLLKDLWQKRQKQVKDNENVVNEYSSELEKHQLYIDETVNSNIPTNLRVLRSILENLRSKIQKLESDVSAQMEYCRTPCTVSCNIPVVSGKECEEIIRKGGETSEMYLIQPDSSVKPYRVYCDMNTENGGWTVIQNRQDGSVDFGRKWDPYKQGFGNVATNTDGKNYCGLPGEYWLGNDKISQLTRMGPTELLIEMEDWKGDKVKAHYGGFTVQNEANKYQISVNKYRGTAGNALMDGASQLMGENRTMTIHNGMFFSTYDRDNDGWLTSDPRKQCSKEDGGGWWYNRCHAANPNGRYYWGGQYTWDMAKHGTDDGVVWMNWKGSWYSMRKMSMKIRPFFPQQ

SMILES | inhibition
COC(=O)c1cc(NC(=O)c2cc(C(C)(C)C)nn2Cc2cccc(C)c2)ccc1N1CCOCC1 | 4.88% (inactive)
O=C(CSc1n[nH]c(-c2cccnc2)n1)Nc1ccnc2ccccc12 | -0.07% (inactive)
CCCN(CC(=O)Nc1ccc(OC)c(OC)c1)CC(=O)Nc1ccc(F)c(F)c1F | 7.52% (inactive)
Oc1ccc(N=Cc2sc3ccccc3c2Cl)cc1 | 36.1% (active)
O=C(NCC(F)(F)F)c1ccc(S(=O)(=O)NCCc2ccc3c(c2)OCCO3)cc1 | 0.28% (inactive)
O=C(Nc1ccc(Cl)cc1)Nc1ccc(Oc2cccnc2)nc1 | -12.2% (inactive)
O=C(OCCOc1ccccc1Cl)c1cc(S(=O)(=O)N2CCCCC2)ccc1N1CCOCC1 | -7.85% (inactive)
COc1ccc(C(=O)C2CCCN(S(=O)(=O)c3cccc(C)c3)C2)c(C)c1 (configuration not stated) | -7.45% (inactive)
COc1cccc(NC(=O)Cn2c3ccc(F)cc3c3nc4n(c(=O)c32)CCS4)c1 | -7.55% (inactive)
O=C(c1ccc(F)cc1)c1cn(Cc2ccc(F)cc2)c2cc3c(cc2c1=O)OCCO3 | -1.55% (inactive)
Cc1nc2nc3c(cn2n1)C(=O)CC(c1ccccc1)C3 (configuration not stated) | 4.63% (inactive)
Cc1ccc(-c2nc(C)sc2CC(=O)OCC(=O)Nc2c(F)cccc2F)cc1 | 4.3% (inactive)
CCOc1ccc(C(=O)Nc2cccc(-c3ccc4nncn4n3)c2)cc1 | 12.2% (inactive)
CCn1ccnc1CN(C)C(=O)c1ccc2nc(Cc3ccc(OC)cc3)oc2c1 | -4.19% (inactive)
CCCNC(=O)c1cc(C2CCCN(C(=O)c3ccc4c(c3)CCO4)C2)on1 (configuration not stated) | 2.19% (inactive)
COc1ccc(N2C(=O)NC(NS(=O)(=O)c3ccc(Cl)cc3)(C(F)(F)F)C2=O)cc1 (configuration not stated) | 16.5% (active)
O=S(=O)(NCc1ccccc1Cl)c1cnc[nH]1 | -4.95% (inactive)
Cn1ccc(=Nc2ccc(NC(=O)c3ccc(N=c4ccn(C)c5ccc([N+](=O)[O-])cc45)cc3)cc2)cc1 | -6.27% (inactive)
Cc1ccc(NC(=O)CN2CCc3ccccc3C2)cc1 | 15.8% (active)

SMILES | inhibition
Cc1ccccc1N(C(=O)Cc1cccs1)C(C(=O)NC1CCCCC1)c1cn(C)nc1C (configuration not stated) | -5.36% (inactive)
CN(C)c1cccc(NC(=O)c2ccc(-c3ccc(F)c(F)c3)c3ccoc23)c1 | -0.65% (inactive)
COc1ccc(NC(=O)C2=NNC(=O)CC2)cc1S(=O)(=O)N1CCCCC1 | 3.03% (inactive)
O=C(COC(=O)c1ccc(F)cc1F)Nc1ncccn1 | 2.94% (inactive)
Cn1cc(-c2ccccc2)cc(C#N)c1=O | -5.81% (inactive)
CCOC(=O)C1CCCN(Cc2nc(N)nc(Nc3ccc(C)cc3)n2)C1 (configuration not stated) | -3.73% (inactive)
CC(=O)Nc1ccc(OCCC[n+]2cccc(C(=O)[O-])c2)cc1 | -1.3% (inactive)
N#Cc1ccc(S(=O)(=O)NCC(=O)OCC(=O)NCCc2ccccc2)cc1 | -8.48% (inactive)
COc1c(C)cc(C(O)c2ncc(-c3cccc(C(F)(F)F)c3)[nH]2)cc1C (configuration not stated) | 8.36% (inactive)
COc1ccc(Cc2nc3ccc(C(=O)N4CCC(N(C)C)C4)cc3o2)cc1 (configuration not stated) | 2.22% (inactive)
O=C(COc1ccc(Cl)cc1)NCCSc1ccccc1 | -0.51% (inactive)
OCCC1CN(Cc2ccc3nsnc3c2)CCN1C1CCCCC1 (configuration not stated) | -12.1% (inactive)
CCOC(=O)N1CCN(Cc2nc(N)nc(Nc3ccc(C)cc3)n2)CC1 | 17% (active)
C=C(C)CSc1nnc(-c2ccc(C)cc2)n1N | 2.43% (inactive)
CCc1nc2ccccc2c(C(=O)OC2CCCCC2=O)c1C (configuration not stated) | -0.37% (inactive)
CCC1C(=O)NCCN1C(=O)c1ccc2nc(Cc3ccc(OC)cc3)oc2c1 (configuration not stated) | 15.8% (active)
COc1ccc(-c2c(C)nn3c(N4CCC(C(=O)N5CCCCC5)CC4)cc(C)nc23)cc1OC | -3.53% (inactive)
CCCC1(C(=O)OCC)NC(c2ccc(N(C)C)cc2)C2C(=O)N(c3ccc4c(c3)OCCO4)C(=O)C21 (configuration not stated) | -9.09% (inactive)
COCC(C)n1c(C)cc(C(=O)COc2ccc(C)nc2[N+](=O)[O-])c1C (configuration not stated) | 2.28% (inactive)

SMILES | inhibition
CCc1cc(-c2nnc(SCC(=O)NC3CC3)n2C)cs1 | 18.6% (active)
O=C(NCc1ccccc1Cl)C1CCN(c2ncnc3c2nc2n3CCCCC2)CC1 | -4.73% (inactive)
O=C(CCl)NNc1cccc(Cl)n1 | 30.8% (active)
Cc1ccc(C(=O)Cc2nnc(C)s2)cc1 | -0.99% (inactive)
O=C(NC1CCc2ccccc21)C12CN(Cc3ccccc3)CC1C(c1cccc([N+](=O)[O-])c1)=NO2 (configuration not stated) | 1.76% (inactive)
COc1ccc2c(c1)c1ncn(Cc3ccccn3)c(=O)c1n2C | -7.12% (inactive)
Cc1cc([N+](=O)[O-])nn1Cc1ccc(F)cc1 | -0.46% (inactive)
O=C(Nc1ccc(N2CCOCC2)cc1)c1cccc2c(-c3ccc(F)c(F)c3)coc12 | -1.54% (inactive)
CCN(CC)P(=O)(C(NC(=O)OC)C(F)(F)C(F)(F)C(F)(F)C(F)F)N(CC)CC (configuration not stated) | 0.37% (inactive)
Cc1sc2ncn(CC(=O)NCCCC(=O)N(C)Cc3ccccc3)c(=O)c2c1C | 6.86% (inactive)
C[C@H]([C@@H](O)[C@@H](O)[C@@H](C)C(C)(C)C)[C@H]1CC[C@H]2C3CC[C@H]4C[C@H](OS(=O)(=O)O)[C@@H](OS(=O)(=O)O)C[C@]4(C)[C@H]3CC[C@]12C (some centres not stated) | 3.35% (inactive)
COc1ccc(S(=O)(=O)N(CCCN2CCCC2=O)Cc2cc3c(C)ccc(C)c3[nH]c2=O)cc1 | -7.91% (inactive)
C[C@@H]1CN([C@H](C)CO)S(=O)(=O)c2ccc(C#CC3CCCCC3)cc2O[C@H]1CN(C)C(=O)Cc1ccncc1 | 2.11% (inactive)
Cc1cc(NC(=O)CCC(=O)N(Cc2ccccc2)C(C(=O)NC2CCCC2)c2ccc(C)o2)no1 (configuration not stated) | -2.98% (inactive)
O=C(Cc1c(Cl)cccc1Cl)NC1CC1 | 6.01% (inactive)
C[C@@H](C(=O)N1CCNCC1)n1cc(CCC(=O)O)nn1 | -0.49% (inactive)
CC(C)CN1CC(C)C(=O)N(c2ccccc2)C1=S (configuration not stated) | 11.7% (inactive)
C=CCNC(=S)N1CCN(CCN=Cc2c(C)[nH]n(-c3ccc([N+](=O)[O-])cc3)c2=O)CC1 | -4.37% (inactive)
COc1ccc(CCNC(=O)C(=O)NCC2CCCN2S(=O)(=O)c2cccs2)cc1OC (configuration not stated) | -8.21% (inactive)
